Measured values: PubChem BioAssay AID588855 (National Center for Advancing Translational Sciences (NCATS), 2011)
Screen size: about 410,000 compounds; about 5,000 (1.2%) were called active. A call without a number means that no potency is given here. Roughly 13% stayed inconclusive and do not appear here. The call rests on the fitted dose curve; in most records, active means well fitted inhibition curve with a large enough effect; inconclusive means small, poorly fitted or top-dose-only effect; inactive means no such curve, though single readings can be large or run the other way. The sample as a whole holds a higher share of actives than the screen did.

Assay: qHTS for Inhibitors of TGF-b; further: nearly all actives have a fitted effect of over 65% in size
Conditions: HepG2 CAGA-GFP TGF-b/SMAD3 reporter, GFP fluorescence, 18 h, TGF-beta stimulated, 500 pg/mL final; series mostly up to 46.1 µM
Outline: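 Inhibition of TGF-beta-driven CAGA-GFP reporter expression in HEPG2 cells is measured by cellular GFP fluorescence after 18 h stimulation with 500 pg/mL recombinant TGF-beta in 1% FBS medium at 37 degrees C.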
Potency means the concentration at half of the fitted maximal effect.

| SMILES | Potency |
| --- | --- |
| Cc1ccc(C(=O)N/C(=C\c2cccs2)C(=O)NCCc2ccccn2)cc1C | inactive |
| CCc1nn(CCCC(=O)NCc2ccccc2OC)c(=O)c2cc3occc3n12 | inactive |
| OCCCNc1nccc(-c2cc(Nc3cccc(Cl)c3)ncn2)n1 | 0.447 µM (active) |
| Cc1ccc2nc(-c3ccc(O)cc3)c(Nc3ccc4c(c3)OCO4)n2c1 | inactive |
| CC1(C)CC(=O)c2cc(C(=O)NCc3ccccc3)c(=O)[nH]c2C1 | inactive |
| Cc1cc(Br)cn2c(Cc3ccccc3C(F)(F)F)c(C3CCCCC3)nc12 | inactive |
| Cc1cccc(CS(=O)(=O)c2ncc(Cl)c(C(=O)Nc3ccc(F)cc3)n2)c1 | 6.31 µM (active) |
| CC(C)(C)c1ccc(C(=O)Nc2ccc3c(c2)CCCN3C(=O)c2cccs2)cc1 | inactive |
| Cc1cccc(N2CCN(C(=O)Cn3ncc4c5ccccc5n(C)c4c3=O)CC2C)c1 (stereo not drawn) | inactive |
| Cc1onc(C(=O)Nc2ccc3c(c2)OCO3)c1[N+](=O)[O-] | inactive |
| Cc1cccc(NC(=S)NCCN(C2CCCCC2)C2CCCC2)c1 | 17.8 µM (active) |
| CN(CC(=O)Nc1cccc(C(F)(F)F)c1)S(=O)(=O)c1cccs1 | inactive |
| COc1ccc(CCNC(=O)c2cc(=O)c3c(C)cc(C)cc3o2)cc1OC | inactive |
| O=[N+]([O-])c1ccc(S(=O)(=O)N2CCN(c3nc(-c4ccccc4)nc4ccccc34)CC2)cc1 | inactive |
| Cc1ccc2nc(COc3ccccc3NC(=O)Nc3ccc(F)c(Cl)c3)cc(=O)n2c1 | inactive |
| CCOC(=O)C1=C(c2ccccc2)N=C2SCC(=O)N2C1c1ccc(O)c(OC)c1 (stereo not drawn) | inactive |
| Cc1ccc(Cn2cnc3c(cnn3C(C)(C)C)c2=O)c(F)c1 | inactive |
| O=C(NCc1ccc(F)cc1)c1ccc2nc(N3CCCCC3)sc2c1 | inactive |
| Cc1ccc(-n2ncc(C(=O)NC3CC3)c2C2CCN(C(=O)OC(C)(C)C)CC2)c(C)c1 | inactive |
| CC(Nc1nc(C(F)(F)F)nc2ccccc12)c1cccs1 (stereo not drawn) | 17.8 µM (active) |
| O=C(CCl)N(Cc1cccc([N+](=O)[O-])c1)c1cccc(Cl)c1 | 11.2 µM (active) |

| SMILES | Potency |
| --- | --- |
| CCCCC(CCCC)c1ccc(C=Nc2ccc(/C=C/c3ccnc4ccccc34)cc2)cc1 | inactive |
| COC(=O)c1ccc(OCC(=O)NC(C)(C)C)cc1 | inactive |
| Brc1ccc(C2=CC(c3ccco3)n3ncnc3N2)cc1 (stereo not drawn) | inactive |
| COc1ccccc1NC(=O)c1oc2ccccc2c1NC(=O)COc1ccccc1OC | inactive |
| COCCNc1nc(NCc2ccc(NC(C)=O)cc2)c2sccc2n1 | inactive |
| CC(C)[C@@H](NC(=O)OC(C)(C)C)C(=O)NCC1CCC(C(=O)N[C@@H](Cc2ccccc2)C(=O)O)CC1 (stereo partly drawn) | inactive |
| N#Cc1ccccc1Cn1cnc2nc3c(cc2c1=O)CCCC3 | inactive |
| CC(=O)c1ccc(N2CCN(C3C(=O)c4ccccc4N3C(C)=O)CC2)cc1 (stereo not drawn) | inactive |
| Cc1onc(NC(=O)c2ccc([N+](=O)[O-])o2)c1Br | 11.2 µM (active) |
| Cc1ccc2c(c1)N(C(=O)Nc1ccc(Br)cc1F)CCO2 | inactive |
| CC(C)Oc1cc(F)ccc1-c1cc(C(=O)Nc2ccc(F)cc2)[nH]n1 | inactive |
| COc1cc(OC)cc(-c2nc3nc(C)c(CCC(=O)Nc4ccccc4)c(C)n3n2)c1 | inactive |
| Cc1nn(C(C)C(=O)Nc2ccc(C(C)C)cc2)c(=O)c2c1sc1ccccc12 (stereo not drawn) | inactive |
| O=C(CNS(=O)(=O)c1cccc(C(F)(F)F)c1)Nc1ccccc1F | inactive |
| Cc1cc(C)cc(NC(=O)CSc2nc(=O)n(CCN3CCOCC3)c3c2CCC3)c1 | inactive |
| COc1ccc(Cl)cc1S(=O)(=O)N1CCC(c2ccncc2)CC1 | inactive |
| COc1ccc(CC(=O)NCCc2sc3nc(-c4ccc(OC)cc4)nn3c2C)cc1 | inactive |
| CN(NS(=O)(=O)c1cccs1)c1ncc(C(F)(F)F)cc1Cl | inactive |
| CCOc1ccc2nc(C(=O)N3CCCC(C)C3)sc2c1 (stereo not drawn) | inactive |
| Cc1oc(-c2ccccc2F)nc1CN1CCC(C(=O)NCCc2ccc(Cl)cc2)CC1 | inactive |
| Cc1ccc2oc3c(c(=O)c2c1)C(c1ccc([N+](=O)[O-])cc1)N(CCCN1CCOCC1)C3=O (stereo not drawn) | inactive |

| SMILES | Potency |
| --- | --- |
| COc1ccc(/C=C/c2ccccn2)cc1OC | inactive |
| Cc1ccc2nc(CNC(=O)c3ccccc3)[nH]c2c1 | inactive |
| Oc1ccc(CNc2ccccc2O)cc1 | 12.6 µM (active) |
| COc1ccc(CCNC(=O)c2ccc(CSCc3ccc(C)cc3)o2)cc1OC | inactive |
| Cc1ccc(C)c(N2CCN(S(=O)(=O)c3ccc4c(c3)C(C(C)C)C(=O)N4)CC2)c1 (stereo not drawn) | 15.8 µM (active) |
| Cc1cccc(NC(=O)C2CCN(C(=O)NC3CCCCC3)CC2)c1 | inactive |
| C/C(=N\NC(=O)CSc1nc2ccccc2c(=O)n1-c1ccccc1C)c1cccs1 | inactive |
| O=C(NCCc1ccccc1)C(=O)NCC(c1ccco1)S(=O)(=O)c1ccccc1 (stereo not drawn) | inactive |
| Cc1ccc(CN2CCC(CNC(=O)c3cnn(-c4ccccc4Cl)c3C3CCN(C(=O)OC(C)(C)C)CC3)CC2)cc1 | 15.8 µM (active) |
| CCN(CCCNC(=O)c1ccc(Sc2ccc(C)cc2)c(NC(C)=O)c1)c1cccc(C)c1 | inactive |
| CCc1nc2c(OCc3cccc(OC)c3)cccn2c1N(C)C(=O)C(C)C | inactive |
| Oc1cccc2cc(-c3ccncc3)cnc12 | 3.55 µM (active) |
| Cc1ccc(-c2cc(-c3coc4ccccc4c3=O)c3c(n2)-c2cc(Cl)ccc2OC3)cc1 | inactive |
| COc1ccc(NS(=O)(=O)c2ccc(N3CCOCC3)c(NC(=O)c3ccccc3Br)c2)cc1 | inactive |
| Cc1cc(=O)n(CC(=O)Nc2cccc([N+](=O)[O-])c2)c(-n2nc(C)cc2C)n1 | inactive |
| O=C(NCCc1ccc(Cl)cc1)c1ccc2nc(CCc3ccccc3)oc2c1 | inactive |
| O=C(Nc1ccc(C2CC2(Cl)Cl)cc1)c1cccc([N+](=O)[O-])c1 (stereo not drawn) | 15.8 µM (active) |
| CC(CNC(=O)c1nnc(Cc2cccc(F)c2)o1)c1ccccc1 (stereo not drawn) | inactive |
| O=C(Nc1cc(C(F)(F)F)ccc1Cl)c1cc2nc(-c3ccc4c(c3)OCO4)cc(C(F)(F)F)n2n1 | inactive |
| COc1ccc(-c2nc3c4ccccc4n(CC(=O)Nc4ccc(C(C)=O)cc4)c(=O)n3n2)cc1 | inactive |
| CC(C)c1ccc(NC(=O)C2CCN(c3nc(-c4ccc(C(C)C)cc4)no3)CC2)cc1 | inactive |
